Results on 28 compounds are retold here after PubChem BioAssay AID588697 (Southern Research Specialized Biocontainment Screening …, 2011).

Records with an inconclusive call do not appear. Activity calls are given as the source filed them.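 Rule for the calls: active = inhibition of at least 30% at any tested concentration; inactive = the rest, inconclusive results apart.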

For this assay, the system named is M18 aspartyl aminopeptidase (Plasmodium falciparum 3D7). Put plainly: PfM18AAP inhibitors, dose response, counter-screen for PfM17LAP inhibitor project, biochemical, QFRET fluorogenic substrate (AID 588697). Conditions: recombinant PfM18AAP, H-Glu-NHMec fluorogenic substrate; series mostly up to 100 µM. In general terms: A counterscreen serves to expose hits that act by an unwanted route or on another target.
Regarding `COC(=O)c1c(NC(=O)c2ccccc2C(=O)O)sc2c1CCCC2`, the outcome was inactive. `O=C(CSc1nccc(=O)[nH]1)Nc1ccc(N2CCOCC2)cc1`: the result was inactive. The result for `COC(=O)c1c(NC(=O)C2CCCCC2C(=O)O)sc2c1CCC(c1ccccc1)C2` (stereo not drawn) reads “inactive”. For `COc1cc(NC(=O)CSc2ccccc2)c(C(=O)O)cc1OC`, the outcome was inactive. The result for `O=C(Nc1ccc(Cl)cc1)Nc1ccccc1C(=O)O` reads “inactive”; that for `COc1cc(NC(=O)c2ccc(-c3ccccc3)cc2)c(C(=O)O)cc1OC`, “inactive”; that for `O=C1OCCC1Sc1nnc(NC2CCCCC2)s1` (stereo not drawn), “inactive”. Consider `CCC(C)(C)C1CCc2c(sc(NC(=O)C3CC(C)=C(C)CC3C(=O)O)c2C(=O)OC)C1` (stereo not drawn), for which the result was inactive. The result for `Cc1ccc(NC(=O)CSc2nc(O)cc(=O)n2Cc2ccccc2)cc1` reads “inactive”.

Take `COC(=O)c1ccccc1NC(=O)c1ccc2c(Cl)c3c(nc2c1)CCC3`: the result was inactive. The result for `O=C(CSc1ccccc1)Nc1cccc2c1C(=O)NC2=O` reads “inactive”; that for `O=C(Cc1cccc2ccccc12)NO`, “inactive”. The result for `CC1CCc2sc(C(=O)Nc3cccc4c3C(=O)NC4)cc2C1` (stereo not drawn) reads “inactive”.

Consider `CCn1c2ccccc2c2cc(NC(=O)CSc3nc(C)cc(=O)[nH]3)ccc21`, for which the result was inactive. The result for `NC(N)=NCCC[C@H](N)C(=O)NO` reads “inactive”; that for `Cc1cc(SCC(=O)Nc2ccccc2C(=O)O)nc2ccccc12`, “inactive”; that for `N[C@@H](Cc1c[nH]c2ccccc12)C(=O)NO`, “inactive”. Turning to `COc1ccc(-c2nnc(NC(=O)C3CC(C)=C(C)CC3C(=O)O)s2)cc1` (stereo not drawn), the outcome was inactive.

In the case of `CC(C)C[C@H](N)C(=O)NO`, the outcome was inactive. Turning to `O=C(CSc1nc(O)cc(=O)[nH]1)Nc1ccccc1`, the result was inactive. For the compound `COC(=O)c1ccccc1NC(=O)c1cc2cc3ccc(C)cc3nc2s1`, the result was inactive. The result for `Cc1cc(=O)[nH]c(SCC(=O)Nc2ccccc2)n1` reads “inactive”; that for `COC(=O)c1cc(OC)c(OC)cc1NC(=O)c1sc2nc(C)ccc2c1N`, “inactive”. The result for `CC1=C(C)CC(C(=O)Nc2nc(-c3cc(C)ccc3C)c(C)s2)C(C(=O)O)C1` (stereo not drawn) reads “inactive”.

On to `O=C(O)c1ccccc1C(=O)Nc1nc2c(s1)CCCC2`, for which the outcome was inactive.

With `O=C(CSc1nccc(=O)[nH]1)Nc1ccc(Oc2ccccc2)cc1`, the outcome was inactive. Take `CC1=C(C)CC(C(=O)Nc2ccc(Oc3ccc(Cl)cc3)cc2)C(C(=O)O)C1` (stereo not drawn): the result was inactive. On to `COC(=O)c1c(NC(=O)C2CC=CCC2C(=O)O)sc(C)c1-c1ccc(C)cc1` (stereo not drawn), for which the outcome was inactive.
